The target of assay [1] is Vitamin D3 receptor (Homo sapiens) (UniProt P11473). As to the kind of experiment: qHTS assay for small molecule antagonists of vitamin D receptor signaling (AID 588541; calls by dose curve;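 also: receptor activated by calcitriol during compound treatment; series mostly up to about 77 µM; % is scaled to controls: 0 for no effect and ±100 for the full control effect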). A digest of the protocol: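 VDR-UAS-bla HEK293T cells in 2% charcoal-stripped FBS were stimulated with 1-alpha,25-dihydroxyvitamin D3 (3 nM final) plus compound for 16 h at 37 C. The beta-lactamase CCF4 readout was normalized to 50 nM agonist and DMSO, and Hill fits gave IC50.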
For orientation: In qHTS, concentration-response curves come from the screen itself.

Assay [2] has the same target. Nature of the assay: qHTS assay for small molecule agonists of vitamin D receptor signaling (AID 588543; calls by dose curve;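 also: 0% = DMSO basal and 100% = reference agonist control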). A digest of the protocol:
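GeneBLAzer VDR-UAS-bla HEK293T cells in 2% charcoal-stripped FBS medium were dosed with compound titrations for 16 h at 37 °C; CCF4 β-lactamase readout (405 nm ex, 460/530 nm em). EC50 and efficacy from Hill fits, normalized to 50 nM calcitriol (100%) and DMSO (0%).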

Assay [3] deals with Thyroid hormone receptor beta (Homo sapiens) (UniProt P10828). As to the kind of experiment: qHTS assay for small molecule agonists of thyroid hormone receptor beta signaling (AID 588545; calls by dose curve). A digest of the protocol: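 HEK 293 TR-UAS-bla; agonist mode; 18 hrs, 37 C; CCF4, ex 405/em 460 and 530 nm; norm. T3 10 nM = 100%, DMSO = 0%; Hill fit → EC50, efficacy.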
Assay [4] is described as follows: qHTS assay for small molecule antagonists of retinoid X receptor alpha signaling (AID 588546; active = well fitted inhibition curve with a large enough effect in the signal ratio, with a control signal flat, not every such curve was filed as active; the % refers to the signal ratio;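 also: cells stimulated with 9-cis-retinoic acid as agonist; % is scaled to controls: 0 for no effect and ±100 for the full control effect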). To be noted: HEK293T RXRa-UAS-bla, beta-lactamase ratio, antagonist mode; measured here: W530 green channel, cytotoxicity proxy. A digest of the protocol: (§1)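 Beta-lactamase reporter inhibition, read as CCF4 fluorescence ratio (ex 405, em 460/530 nm) after 2 h at RT. HEK293T UAS-bla cells, 2500/well, were stimulated with 9-cis-RA at 500 or 100 nM final alongside test compound for 18 h at 37 C.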

The target in assay [5] is Retinoic acid receptor RXR-alpha (Homo sapiens) (UniProt P19793). The assay is described as above. To be noted: HEK293T RXRa-UAS-bla, beta-lactamase ratio, antagonist mode. The essentials: as §1
The target of assay [6] is Thyroid hormone receptor beta (Homo sapiens) (UniProt P10828). Nature of the assay: qHTS assay for small molecule antagonists of thyroid hormone receptor beta signaling (AID 588547; active = well fitted inhibition curve with a large enough effect in the signal ratio, with a control signal flat, not every such curve was filed as active; the % refers to the signal ratio;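 also: cells stimulated with 0.4 nM T3 agonist during compound exposure; series mostly up to about 77 µM; % is scaled to controls: 0 for no effect and ±100 for the full control effect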). To be noted: TR-UAS-bla HEK293, beta-lactamase ratio, antagonist mode, 18 h. The essentials: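 TR-UAS-bla GripTite HEK293 cells in 2% charcoal/dextran FBS medium; compounds 0.59 nM to 92 uM with T3 at 0.4nM final, 18 h at 37 C. Beta-lactamase read by CCF4 fluorescence (460/530 nm); Hill fits gave IC50 and efficacy.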

Assay [7] addresses Voltage-gated inwardly rectifying potassium channel KCNH2 (Homo sapiens) (UniProt Q12809). Nature of the assay: qHTS Assay for Small Molecule Inhibitors of the Human hERG Channel Activity (AID 588834).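 Also: top concentration of the series differs between compounds; % is scaled to controls: 0 for no effect and ±100 for the full control effect; lower thallium flux fluorescence means stronger hERG block; nearly all actives have a fitted effect of over 50% in size.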 The essentials:
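In hERG-transduced U2OS cells, dye-loaded for 1 hr at room temperature in dark, test compounds incubated 10 min at 37 °C before thallium stimulation. AC50 values derived by Hill modelling of concentration-response.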

Assay [8] is described as follows: qHTS assay for small molecule disruptors of the mitochondrial membrane potential - 1 hr assay (AID 651754; calls by dose curve; also: % is scaled to controls: 0 for no effect and ±100 for the full control effect; nearly all actives have a fitted effect of over 35% in size). The essentials: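 Loss of mitochondrial potential shifts the cationic dye from red mitochondrial aggregates to green cytoplasmic monomers. Cells (HepG2) are treated with compound for 1 hr before a 30 min dye incubation at 37C.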
Assay [9] in a line: qHTS assay for small molecule disruptors of the mitochondrial membrane potential - 5 hr assay (AID 651755; calls by dose curve; also: % is scaled to controls: 0 for no effect and ±100 for the full control effect; nearly all actives have a fitted effect of over 40% in size). A digest of the protocol: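 Read-out: ratiometric Mito-MPS fluorescence, green monomer (ex 490/em 535) vs red mitochondrial aggregate (ex 540/em 590). HepG2 cells treated 5 hr at 37C before 30 min dye loading.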
Assay [10] concerns the target Tumor necrosis factor (Homo sapiens) (UniProt P01375). Nature of the assay: qHTS assay to identify small molecules that stimulate Tumor Necrosis Factor-alpha (TNF-alpha) secretion (AID 651757; active = well fitted curve in the direction sought with a large enough effect in the signal ratio; the % refers to the signal ratio; also: 0% is about no effect). A digest of the protocol: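 Human monocytic THP-1 cells are plated, treated with compound and held at 37 C for 17 hrs. Labeled anti-TNF-alpha antibody mixture is then added; after 3 hr at room temperature, TR-FRET signal reports secreted TNF-alpha.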

Assay [11] can be described thus: qHTS assay for environmental chemicals that activate the Aryl hydrocarbon Receptor (AhR) signaling pathway (AID 651777). Also: % of control where 0% means no effect; nearly all actives have a fitted effect of over 15% in size. To be noted: 1A2-DRE human hepatoma cells, luciferase, 24 h; activation: stronger effect = higher value. The essentials: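 Concentration–response screening used 1,200 1A2-DRE cells per well, 24 hr compound exposure (37 C, 5% CO2), and One-Glo luminescence as the AhR-driven CYP1A2 reporter signal.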

For assay [12], the target named is Peroxisome proliferator-activated receptor alpha (Homo sapiens) (UniProt Q07869). As to the kind of experiment: qHTS assay for small molecule agonists of the peroxisome proliferator-activated receptor alpha (PPARalpha) signaling pathway (AID 651778). Also: % of control where 0% means no effect. To be noted: PathHunter PPARalpha complementation, chemiluminescence, 6 h; stronger effect = higher value. A digest of the protocol:
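Enzyme-fragment complementation assay in which ligand-bound PPARalpha translocates and forms an active enzyme that generates chemiluminescence. Cells were plated overnight, exposed to compound for 6 hr at 37 C, and then given detection reagent for 60 min at room temperature.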

Assay [13] in a line: qHTS assay for small molecule agonists of the antioxidant response element (ARE) signaling pathway measured by Nrf2-dependant transcriptional activity (AID 720636; active = well fitted curve in the direction sought with a large enough effect in the repeat runs; an effect the other way counts as inactive or inconclusive; also: % of control where 0% means no effect). The essentials: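 Attachment 6 hr at 37 C, then compound versus DMSO vehicle for 16 hr in ARE-luc HepG2 cells (1% dialyzed FBS); luminescence recorded 30 min after ONE-Glo addition at room temperature.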
The nature of assay [14]: qHTS assay for small molecule antagonists of the retinoid-related orphan receptor gamma (ROR-gamma) signaling pathway - cell viability counter screen (AID 720652; active = well fitted curve in the direction sought with a large enough effect in the repeat runs; an effect the other way counts as inactive or inconclusive;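 also: CHO reporter cells with doxycycline-induced ROR-gamma expression; series mostly up to about 92 µM; compound exposure lasted 16 hr before ATP read; % is scaled to controls: 0 for no effect and ±100 for the full control effect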). A digest of the protocol:
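Steps: seed CHO cells bearing TET-inducible ROR and ROR response element-luciferase; rest 5 hr at 37 C; add compound, then doxycycline; incubate 16 hr; add CellTiter-Glo and read luminescence as ATP-based viability.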

Assay [15] in a line: qHTS assay for small molecule agonists of the antioxidant response element (ARE) signaling pathway measured by Nrf2-dependant transcriptional activity - cell viability counter screen (AID 720653; active = well fitted curve in the direction sought with a large enough effect in the repeat runs; an effect the other way counts as inactive or inconclusive; also: % is scaled to controls: 0 for no effect and ±100 for the full control effect). To be noted: ARE-bla HepG2 viability, CellTiter-Glo ATP luminescence, 16 h; stronger effect = lower value. The essentials: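 ARE-bla HepG2 cells treated with compounds for 16 h at 37C; this counter screen measures viability as intracellular ATP by CellTiter-Glo luminescence after 30 min at room temperature.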

Assay [16] in a line: qHTS assay for cell viability of HEK293 cells (AID 743288). Also: % is scaled to controls: 0 for no effect and ±100 for the full control effect; nearly all actives have a fitted effect of over 50% in size. To be noted: ATP luminescence (CellTiter-Glo), 18 h; max response: stronger effect = lower value. The essentials:
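After 18 h compound exposure at 37 C, parental HEK293 cells (2,000/well) are lysed with CellTiter-Glo and luminescence is read following 30 min at room temperature.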

Assay [17] in a line: qHTS assay for cell viability of the p53RE-bla HCT-116 cell line (AID 743292). Also: potency is read from the fitted curve at half-maximal effect; nearly all actives have a fitted effect of over 55% in size. The essentials:
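Compound-exposed HCT-116 (p53RE-bla) cells, 4,000 per well, were kept 16 h at 37 C following a 5 h preincubation. Cell number was estimated from total ATP by CellTiter-Glo luminescence read after 30 min at room temperature.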

The target of assay [18] is Rap guanine nucleotide exchange factor 3 (Homo sapiens) (UniProt O95398). Nature of the assay: Confirmatory qHTS for agonist of cAMP-regulated guanine nucleotide exchange factor 3 (EPAC1) (AID 1645881).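 Also: EPAC1 catalysed release of BODIPY-GDP from Rap1B seen as fluorescence loss; 100% = effect of cAMP agonist control; nearly all actives have a fitted effect of over 75% in size.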
Assay [19] deals with Rap guanine nucleotide exchange factor 4 (Homo sapiens) (UniProt Q8WZA2). As to the kind of experiment: Confirmatory qHTS for agonist of cAMP-regulated guanine nucleotide exchange factor 4 (EPAC2) (AID 1645884).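 Also: nucleotide exchange releases bodipy-GDP from Rap1 and this lowers its fluorescence; % is scaled to controls: 0 for no effect and ±100 for the full control effect; nearly all actives have a fitted effect of over 65% in size.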
The target is the same in assay [20]. As to the kind of experiment: Confirmatory qHTS for antagonist of cAMP-regulated guanine nucleotide exchange factor 4 (EPAC2) (AID 1645885). Also: potency is read from the fitted curve at half-maximal effect; nearly all actives have a fitted effect of over 25% in size.
Assay [21] concerns the target Rap guanine nucleotide exchange factor 3 (Homo sapiens) (UniProt O95398). As to the kind of experiment: Counterscreen qHTS for antagonist of cAMP-regulated guanine nucleotide exchange factor 3 (EPAC1) (AID 1645888).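 Also: fluorescence loss as bound BODIPY-GDP is released from Rap1B; % of control where 0% means no effect.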 The essentials:
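Rap1B–BODIPY-GDP (250 nM) with 50 uM GDP; compounds pin-transferred to 9.74 nM–152 uM final (activator) or from 7.32 nM upwards (inhibitor). Fluorescence Ex/Em 480/540 nm read at 5 and 30 min, then after adding cAMP or buffer, at room temperature.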

Assay [22] addresses Nuclear receptor subfamily 1 group I member 2 (Rattus norvegicus) (UniProt Q9R1A7). Nature of the assay: qHTS assay for small molecule activators of the rat pregnane X receptor (rPXR) signaling pathway (AID 651751; call rule not given here; also: 0% is about no effect). To be noted: rPXR reporter cells, luciferase (One-Glo), 24 h.
Assay [23] in a line: qHTS assay for small molecule activators of the human pregnane X receptor (PXR) signaling pathway (AID 720659; call rule not given here; also: 0% is about no effect).

Where “and” joins values, the source holds several entries; their conditions need not be identical. Equal entries are not always repeated. Inconclusive results are not listed. Calls of active or inactive are those of the source. Unless noted, calls follow the shape of the dose curve; as a rule, active = well fitted curve in the direction sought with a large enough effect; inconclusive = small, poorly fitted or top-dose-only effect, or another doubt; inactive = no such curve, though single readings can be large; an effect the other way counts as inactive or inconclusive.

Chain of Thyroid hormone receptor beta (Homo sapiens) (P10828 whole entry, looked up): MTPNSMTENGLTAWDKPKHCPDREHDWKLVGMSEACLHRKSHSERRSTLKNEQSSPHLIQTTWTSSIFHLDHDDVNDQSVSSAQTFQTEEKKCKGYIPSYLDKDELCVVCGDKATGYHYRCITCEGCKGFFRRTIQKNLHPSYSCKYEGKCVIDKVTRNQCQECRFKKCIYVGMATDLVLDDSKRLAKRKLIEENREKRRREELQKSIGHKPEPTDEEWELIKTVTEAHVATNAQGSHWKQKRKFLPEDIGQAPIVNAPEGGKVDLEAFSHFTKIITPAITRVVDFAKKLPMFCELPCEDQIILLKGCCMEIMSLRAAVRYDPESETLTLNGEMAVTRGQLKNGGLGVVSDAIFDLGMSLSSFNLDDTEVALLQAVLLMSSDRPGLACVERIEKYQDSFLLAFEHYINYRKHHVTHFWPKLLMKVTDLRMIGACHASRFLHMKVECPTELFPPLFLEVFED
Chain of Vitamin D3 receptor (Homo sapiens) (P11473 whole entry, looked up): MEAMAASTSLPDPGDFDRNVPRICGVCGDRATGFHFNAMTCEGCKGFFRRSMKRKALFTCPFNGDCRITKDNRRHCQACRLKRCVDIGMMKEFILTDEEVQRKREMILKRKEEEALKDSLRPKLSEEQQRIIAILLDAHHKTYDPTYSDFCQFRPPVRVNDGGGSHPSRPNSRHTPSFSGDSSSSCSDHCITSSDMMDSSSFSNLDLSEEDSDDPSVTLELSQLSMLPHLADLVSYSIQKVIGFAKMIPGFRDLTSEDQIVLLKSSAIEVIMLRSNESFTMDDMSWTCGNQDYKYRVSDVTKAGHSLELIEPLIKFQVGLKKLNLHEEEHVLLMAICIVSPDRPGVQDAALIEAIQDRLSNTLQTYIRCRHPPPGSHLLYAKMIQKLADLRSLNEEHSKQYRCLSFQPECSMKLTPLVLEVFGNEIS
Chain of Nuclear receptor subfamily 1 group I member 2 (Rattus norvegicus) (Q9R1A7 whole entry, looked up): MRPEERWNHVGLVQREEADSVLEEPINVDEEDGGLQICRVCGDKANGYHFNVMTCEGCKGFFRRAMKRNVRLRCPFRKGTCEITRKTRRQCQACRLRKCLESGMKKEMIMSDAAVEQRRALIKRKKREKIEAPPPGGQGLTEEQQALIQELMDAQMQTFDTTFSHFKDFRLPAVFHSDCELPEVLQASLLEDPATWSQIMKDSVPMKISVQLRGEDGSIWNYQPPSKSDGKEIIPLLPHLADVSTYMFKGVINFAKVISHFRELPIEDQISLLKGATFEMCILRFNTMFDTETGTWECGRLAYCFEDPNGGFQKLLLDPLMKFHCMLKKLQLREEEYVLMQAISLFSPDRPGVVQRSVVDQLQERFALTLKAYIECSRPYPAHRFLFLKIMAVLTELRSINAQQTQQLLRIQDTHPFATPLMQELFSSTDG
Chain of Peroxisome proliferator-activated receptor alpha (Homo sapiens) (Q07869 whole entry, looked up, the tested form may be a part): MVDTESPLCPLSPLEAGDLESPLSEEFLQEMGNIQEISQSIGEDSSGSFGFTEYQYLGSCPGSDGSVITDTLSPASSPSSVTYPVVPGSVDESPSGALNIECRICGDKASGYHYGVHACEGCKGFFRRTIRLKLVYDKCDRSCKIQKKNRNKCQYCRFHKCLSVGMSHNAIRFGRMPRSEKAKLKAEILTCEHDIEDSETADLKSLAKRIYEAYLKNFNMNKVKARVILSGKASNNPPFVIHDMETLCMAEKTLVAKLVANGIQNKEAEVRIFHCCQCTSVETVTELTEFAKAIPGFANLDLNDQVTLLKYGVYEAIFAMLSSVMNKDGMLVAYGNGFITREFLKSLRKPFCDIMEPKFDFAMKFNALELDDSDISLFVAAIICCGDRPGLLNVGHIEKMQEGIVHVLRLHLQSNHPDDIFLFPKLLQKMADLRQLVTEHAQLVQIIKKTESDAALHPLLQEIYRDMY
Chain of Rap guanine nucleotide exchange factor 4 (Homo sapiens) (Q8WZA2 whole entry, looked up): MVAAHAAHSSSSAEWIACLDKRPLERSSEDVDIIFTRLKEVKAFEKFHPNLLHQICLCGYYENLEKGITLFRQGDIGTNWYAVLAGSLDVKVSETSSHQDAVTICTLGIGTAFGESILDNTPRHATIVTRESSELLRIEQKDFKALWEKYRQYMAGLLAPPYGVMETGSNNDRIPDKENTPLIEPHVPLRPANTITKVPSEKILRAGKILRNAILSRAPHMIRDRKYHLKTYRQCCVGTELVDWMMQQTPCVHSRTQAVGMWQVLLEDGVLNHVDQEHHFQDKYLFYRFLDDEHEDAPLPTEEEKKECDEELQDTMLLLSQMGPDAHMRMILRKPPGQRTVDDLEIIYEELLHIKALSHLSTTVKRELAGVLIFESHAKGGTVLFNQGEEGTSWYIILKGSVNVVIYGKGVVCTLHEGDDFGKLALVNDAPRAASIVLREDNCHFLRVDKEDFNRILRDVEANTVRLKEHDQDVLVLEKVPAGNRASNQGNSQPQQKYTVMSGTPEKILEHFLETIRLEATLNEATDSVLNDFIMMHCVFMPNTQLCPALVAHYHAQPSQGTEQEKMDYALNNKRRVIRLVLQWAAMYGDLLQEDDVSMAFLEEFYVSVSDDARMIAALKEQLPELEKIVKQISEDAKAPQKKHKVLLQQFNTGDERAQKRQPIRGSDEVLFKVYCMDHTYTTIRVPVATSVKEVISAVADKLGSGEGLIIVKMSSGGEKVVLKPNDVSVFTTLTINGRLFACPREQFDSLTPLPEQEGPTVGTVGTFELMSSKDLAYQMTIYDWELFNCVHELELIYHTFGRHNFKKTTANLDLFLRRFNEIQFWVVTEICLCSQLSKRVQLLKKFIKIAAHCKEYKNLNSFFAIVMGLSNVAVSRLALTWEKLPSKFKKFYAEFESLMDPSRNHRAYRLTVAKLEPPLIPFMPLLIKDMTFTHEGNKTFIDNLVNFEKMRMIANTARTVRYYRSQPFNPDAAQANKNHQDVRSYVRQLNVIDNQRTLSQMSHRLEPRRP
Chain of Rap guanine nucleotide exchange factor 3 (Homo sapiens) (O95398 whole entry, looked up): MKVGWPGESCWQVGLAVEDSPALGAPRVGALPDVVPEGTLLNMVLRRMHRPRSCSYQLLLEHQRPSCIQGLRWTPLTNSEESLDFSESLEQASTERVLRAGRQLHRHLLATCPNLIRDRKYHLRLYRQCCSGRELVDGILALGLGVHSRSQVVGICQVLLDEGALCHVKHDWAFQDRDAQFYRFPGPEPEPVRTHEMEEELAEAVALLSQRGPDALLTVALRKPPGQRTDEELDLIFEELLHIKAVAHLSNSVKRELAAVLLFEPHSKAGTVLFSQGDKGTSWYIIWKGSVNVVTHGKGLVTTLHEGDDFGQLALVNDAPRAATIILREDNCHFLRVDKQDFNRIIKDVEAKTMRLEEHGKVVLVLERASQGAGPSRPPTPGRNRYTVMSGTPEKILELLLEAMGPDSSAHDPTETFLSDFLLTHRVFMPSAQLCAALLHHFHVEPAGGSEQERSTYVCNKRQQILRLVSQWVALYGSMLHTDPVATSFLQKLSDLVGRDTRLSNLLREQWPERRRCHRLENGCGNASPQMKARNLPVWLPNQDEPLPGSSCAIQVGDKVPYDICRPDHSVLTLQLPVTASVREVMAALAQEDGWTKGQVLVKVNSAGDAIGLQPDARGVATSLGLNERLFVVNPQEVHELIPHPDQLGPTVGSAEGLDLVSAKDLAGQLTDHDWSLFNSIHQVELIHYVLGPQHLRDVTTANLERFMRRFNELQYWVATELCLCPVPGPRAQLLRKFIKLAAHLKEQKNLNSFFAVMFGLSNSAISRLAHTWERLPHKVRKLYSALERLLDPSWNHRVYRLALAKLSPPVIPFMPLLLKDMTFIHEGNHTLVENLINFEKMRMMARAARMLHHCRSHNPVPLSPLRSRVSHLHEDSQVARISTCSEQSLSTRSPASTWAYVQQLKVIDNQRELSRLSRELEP
Chain of Voltage-gated inwardly rectifying potassium channel KCNH2 (Homo sapiens) (Q12809 whole entry, looked up): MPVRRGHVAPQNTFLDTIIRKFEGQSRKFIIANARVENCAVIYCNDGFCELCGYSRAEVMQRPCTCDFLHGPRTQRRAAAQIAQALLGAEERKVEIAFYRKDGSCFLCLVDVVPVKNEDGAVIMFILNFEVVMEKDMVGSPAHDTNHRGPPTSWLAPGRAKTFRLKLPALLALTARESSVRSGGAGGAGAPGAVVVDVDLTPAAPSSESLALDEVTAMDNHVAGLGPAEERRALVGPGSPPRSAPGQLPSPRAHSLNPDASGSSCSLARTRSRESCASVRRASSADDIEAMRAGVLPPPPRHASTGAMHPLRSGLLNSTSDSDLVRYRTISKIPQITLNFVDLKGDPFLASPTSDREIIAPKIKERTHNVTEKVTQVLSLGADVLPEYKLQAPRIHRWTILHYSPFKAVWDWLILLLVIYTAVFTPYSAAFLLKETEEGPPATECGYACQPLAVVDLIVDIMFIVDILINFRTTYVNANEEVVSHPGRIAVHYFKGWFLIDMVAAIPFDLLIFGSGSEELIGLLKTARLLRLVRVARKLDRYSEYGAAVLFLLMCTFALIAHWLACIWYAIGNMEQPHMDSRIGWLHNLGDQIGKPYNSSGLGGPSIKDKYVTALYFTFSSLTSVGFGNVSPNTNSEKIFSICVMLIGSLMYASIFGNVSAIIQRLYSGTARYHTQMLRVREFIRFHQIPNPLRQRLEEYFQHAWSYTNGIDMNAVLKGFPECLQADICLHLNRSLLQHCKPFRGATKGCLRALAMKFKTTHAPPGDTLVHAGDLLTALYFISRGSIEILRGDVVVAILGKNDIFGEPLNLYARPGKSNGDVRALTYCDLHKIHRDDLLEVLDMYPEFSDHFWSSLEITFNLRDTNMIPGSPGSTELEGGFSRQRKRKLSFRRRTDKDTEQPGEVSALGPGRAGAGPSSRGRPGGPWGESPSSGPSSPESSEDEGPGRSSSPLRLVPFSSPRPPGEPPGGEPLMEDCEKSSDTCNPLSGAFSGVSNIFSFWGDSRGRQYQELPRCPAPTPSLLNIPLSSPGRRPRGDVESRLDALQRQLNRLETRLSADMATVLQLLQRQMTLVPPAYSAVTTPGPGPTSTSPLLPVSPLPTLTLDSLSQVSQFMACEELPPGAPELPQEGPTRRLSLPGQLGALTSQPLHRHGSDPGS

As for `Clc1cc(Cl)c(-c2cc(Cl)c(Cl)cc2Cl)cc1Cl`, the call in assay [1], in assay [2], in assay [3], in [10], in assay [13] and in assay [21] was inactive. For the same molecule, the outcome in [23] was inactive. Also, the max response in assay [4] is 9.9%; in assay [5], 12.5% (inactive); in [12], -1.16% (inactive) and 9.79% (inactive); in assay [15], -2.79% (inactive) and -2.97% (inactive); in assay [16], -28.5% (inactive) and -15.8% (inactive); in [22], 2.83% (inactive) and 5.76% (inactive). Further, in assay [6], the activity change % (negative = inhibition) is -3% (inactive) and 18.9% (inactive). The Potency entry in assay [7], in assay [8], in [9], in assay [14], in [18] and in [19] was “inactive” throughout. Further, in [11], the activation is -0.0322% (inactive) and 0.521% (inactive). Moreover, the values for the Potency in assay [17] and in [20] were 44.7 µM (active) and 4.78 µM (active), respectively.

These data come from PubChem BioAssay (NCATS).
